This note sets out measurements from PubChem BioAssay AID504843 (Broad Institute, 2011).

The campaign covered roughly 1,200 compounds. About 360 (30%) were called active. No rule for the calls is given here. The list is a sample of the results. Results with a measured potency or affinity are listed apart.

The experiment in a line: bacterial growth inhibition, dose response, counter-screen, BacTiter-Glo luminescence, cherry-picked samples (AID 504843).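 Also: growth measured after 8 h incubation at 30 °C.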 To be noted: BacTiter-Glo ATP luminescence; series mostly up to 15 µM.
As to `O=C(O)[C@@H](c1ccccc1)N1Cc2ccccc2C1=O`, the call was inactive. Turning to `CC1CC(=O)N(c2ccc(Br)cc2)C(=O)C1`, the outcome was inactive. Take `COc1ccc(OCc2nnc(SCC(=O)N3C(C)CCCC3C)o2)cc1` (stereo unspecified): the compound was called inactive. For `CC(C)(C)c1cc(NS(=O)(=O)c2ccc3c(c2)OCCO3)on1` the value was “inactive”; for `O=C(COc1ccc([N+](=O)[O-])cc1)Nc1cccc2nsnc12`, “inactive”.

On to `Cc1cc(NC(=O)c2ccc([N+](=O)[O-])cc2)n(C)n1`, for which the outcome was inactive. Turning to `COc1ccc2nc(SCC(=O)Nc3cc(OC)c(OC)cc3C(=O)O)c(C)cc2c1`, the compound was classed as inactive. Consider `O=C(Nc1ccc(S(=O)(=O)Nc2ncccn2)cc1)c1cncc(Br)c1`, for which the outcome was inactive. `Cc1ccc(S(=O)(=O)CCNC(=O)Cc2ccc(Cl)cc2)cc1`: the outcome was inactive. As for `O=C(COC(=O)C12CC3CC(CC(Br)(C3)C1)C2)Nc1cccnc1Cl`, the compound was called inactive. Turning to `Cc1ccnc(SCCn2c(N3CC(C)CC(C)C3)nc3c2c(=O)n(C)c(=O)n3C)n1` (stereo unspecified), the compound was classed as inactive. As for `Cc1cc(N2C(=O)c3ccc(C(=O)Nc4ccc(O)cc4C(=O)O)cc3C2=O)no1`, the entry is “inactive”. For `O=C(N/N=C/C1=C(N2CCOCC2)C(=C\c2ccccc2)/CC1)Nc1ccccc1` the value was “inactive”; for `COc1cccc(C2C(C(=O)OC(C)C)=C(C)Nc3ncnn32)c1` (stereo unspecified), “inactive”.

As to `Cc1csc(NC(=O)c2c(-c3c(Cl)cccc3Cl)noc2C)n1`, the compound was called inactive. As for `COc1ccc(Nc2nc3ccccc3nc2-n2nc(C)cc2C)cc1`, the entry is “inactive”.

As for `COc1cc(OC)c2c(C)cc(=O)oc2c1`, the outcome was inactive. As for `COc1cccc(-n2c(SCc3ccccn3)nc3c(c2=O)SCC3)c1`, the entry is “inactive”; as for `COc1ccc(NC(=O)c2ccccc2[N+](=O)[O-])cc1OC`, “inactive”. In the case of `CCN(CC)CCCn1c(C)cc2c(c1=O)C(c1cccc(Cl)c1)C(C#N)=C(N)O2` (stereo unspecified), the compound was classed as inactive. As for `Cc1ccnc(SCC(=O)c2cccs2)n1`, the entry is “inactive”.

For the compound `O=C(CSc1ncccn1)N/N=C/c1cccs1`, the compound was classed as inactive. Regarding `COc1cc(NC2c3ccccc3C(=O)N2Cc2ccc3c(c2)OCO3)cc(OC)c1OC` (stereo unspecified), the result was inactive.

`COc1ccccc1N1CCN(CC(=O)Nc2ccc3c(c2)OCCO3)CC1`: the compound was classed as inactive. As for `COc1cccc(C(=O)NCCS(=O)(=O)NCc2ccccn2)c1`, the entry is “inactive”. For `COc1ccc(C(=O)NC(C(=O)NCc2ccccn2)C(C)C)cc1` (stereo unspecified) the value was “inactive”.

`Cc1nn2c(SCC(=O)c3cccs3)cc(C(C)(C)C)nc2c1-c1ccccc1`: the call was inactive. Turning to `O=c1[nH]c(-c2ccccn2)nc2ccccc12`, the result was inactive. Turning to `CC1=NCC(C)c2c1[nH]c1ccccc21` (stereo unspecified), the result was inactive. As for `O=C(CNC(=O)c1ccccc1)NC1(C(=O)NC2CCCC2)CCCCC1`, the call was inactive. As for `COC(=O)c1sccc1NC(=O)c1ccc2c(c1)OCO2`, the entry is “inactive”.
